Screens deposited in PubChem BioAssay by Broad Institute.
aSyn 5UTR act – Activators working through SNCA 5'UTR binding (MLPCN). AID 1814. hit rate 7.1% among 300,000. alpha-synuclein 5'UTR reporter, activators screen. activity score, % (tested at 7.5 µM), hits read low; in the data active = activity score below about -60%
* marks the source's active call; other numbers are inactive results. Only a sample is shown.

SMILES	aSyn 5UTR act
Cc1ccc2oc3nc(C)c(C(=O)O)cc3c(=O)c2c1	-103*
Cc1c(C(=O)Nc2ccc(Cl)cc2)c2ccccn2c1CCc1ccncc1	-115*
Cc1ccc2c(COC(=O)c3n[nH]c4ccccc34)cc(=O)oc2c1	-172*
Nc1ccc(C(=O)N/N=C/c2cn(Cc3cccc(F)c3)c3ccccc23)cc1	70
CC(=O)Nc1ccc(NC(=O)c2ccco2)cc1	-71*
COc1ccc(OC(=O)NCCc2ccccc2)cc1	-134*
Cc1cc(NC(=O)c2ccccc2)c(Cl)cc1N	64
N#Cc1ccsc1NC(=O)COC(=O)c1ccc2ccccc2c1	-203*
O=C(Nc1nc2cc3c(cc2s1)OCO3)C1CC1	-161*
C/C(=N/Nc1ccnc2cc(Cl)ccc12)c1ccc(N)cc1	-177*
CC(C)c1ccc(NCCC(=O)c2cccs2)cc1	-217*
COc1c(Cl)cc(Cl)cc1/C=C/C(=O)c1ccc(NC(=O)c2cccs2)cc1	-115*
N/C(=N\OC(=O)c1ccc(Br)cc1)c1cccc([N+](=O)[O-])c1	-179*
CCCCN1C(=O)C(=O)N(CC(=O)N2N=C3/C(=C/c4ccco4)CCCC3C2c2ccco2)C1=O (stereo not given)	-86*
Cn1c2ccccc2c(=O)c2cc(C#Cc3ccsc3)ccc21	-187*
O=C(N/N=C/c1cccc(OC(=O)c2ccco2)c1)c1ccc(F)cc1	-104*
COc1cccc(NC(=O)C(=O)NCCC2CCCCN2S(=O)(=O)c2ccccc2)c1 (stereo not given)	-158*
C=CCn1c(SCc2ccc(OC)cc2)nnc1-c1cccnc1	-117*
N=c1n(N)c2ccccc2n1CC(=O)c1ccc(Br)cc1	-109*
O=C(Nc1nnc(CCc2ccccc2)s1)c1ccccc1	-91*
O=c1cc(-c2ccc3c(c2)OCO3)oc2ccccc12	-297*
Cc1cc(=O)[nH]c(N=N/C(=N/Nc2ccccc2C)c2ccccc2)n1	82
COc1cc(C(=O)NC(=S)NNC(=O)c2cnccn2)cc(OC)c1OC	79
Cc1nnc(NC(=O)c2oc3ccccc3c2C)s1	-83*
O=C(Nc1nc2ccccc2[nH]1)C1CCN(S(=O)(=O)c2cccs2)CC1	-70*
SMILES	aSyn 5UTR act
O=C(NCCCN1CCc2ccccc2C1)Nc1ccc(Cl)cc1	-110*
COc1cccc(NC(=O)C2Cc3ccccc3CN2C(=O)c2ccco2)c1 (stereo not given)	-94*
Cc1nc(NCc2ccco2)c2c(C)c(C)sc2n1	-177*
O/N=C/c1ccc(OCc2ccccc2F)c(Cl)c1	-92*
Cc1[nH]c2ccccc2c1C(=O)CN1C(=O)NC2(CC(C)CC(C)(C)C2)C1=O (stereo not given)	57
CCCCOC(=O)c1ccc(NC(=O)c2c(Cl)ccc(Cl)c2OC)cc1	-66*
Cc1ccc(NC(=S)NC2CCCC2)cc1C	-128*
CCOC(=O)C1CCN(c2c(Nc3ccc4c(c3)OCCO4)c(=O)c2=O)CC1	-78*
COc1cccc(/C=C/C(=O)OCC(=O)N2c3ccccc3NC(=O)C2(C)C)c1	-70*
CSc1ccccc1NC(=O)c1cc(CC(C)C)on1	-178*
O=C(Nc1ccc(Cl)cc1)c1csc(Cc2ccccc2)n1	-72*
Cc1ccc(OCCn2nc3ccccc3n2)c(C)c1	-90*
COc1ccc(C(=O)N/N=C(\C)c2cccc(NC(=O)c3ccc(F)cc3)c2)c(OC)c1	-66*
Cc1cccc(-n2ncc3c(NCc4ccccn4)ncnc32)c1	-113*
Clc1ccc(-n2nnc(-c3nccs3)n2)cc1Cl	-92*
O=C1c2ccccc2NC(c2ccc(O)cc2)N1c1ccccc1 (stereo not given)	-64*
Cc1ccccc1/C=N/NC(=O)c1sccc1C	-176*
CCOC(=O)CSc1nc(-c2ccncc2)ccc1C#N	-138*
Cc1cnnc2ccc3c(no[n+]3[O-])c12	-93*
Cc1ccc(N/N=C/c2ccncc2)cc1	-120*
O=C(Nc1cccs1)Nc1ccccc1Cl	-71*
Cc1cc(NC(=O)C2COc3ccccc3O2)no1 (stereo not given)	-115*
O=C(Nc1ccc(Cl)cc1)ON=C1CCCC1	-75*
CC(C)Oc1ccc(C(=O)NC(=S)N2CCOCC2)cc1	-79*
Cc1cc(C)c2oc(-c3cccc(N)c3)nc2c1	-132*
SMILES	aSyn 5UTR act
COc1cccc(C(=O)Oc2c(CN3CCOCC3)cc(Cl)c3cccnc23)c1	89
Cc1ccc(C(=O)CSc2ccccn2)cc1	-191*
CCc1ccc2oc(-c3ccc(OC)cc3)cc(=Nc3c(C)n(C)n(-c4ccccc4)c3=O)c2c1	-77*
COc1ccccc1-c1noc(-c2cccnc2)n1	-112*
c1cnc(SCCOc2cccc3ccccc23)nc1	-186*
CCOC(=O)c1ccc(Nc2ncnc3ccccc23)cc1	-93*
Cc1csc(SCC(=O)c2cc(C)n(Cc3cccs3)c2C)n1	73
COc1ccc(N2C(=O)c3ccccc3NC23CCC(C)CC3)cc1 (stereo not given)	-106*
Cc1cc(C)n2nc(-c3ccc(Br)cc3)cc2n1	-122*
C=CCNC(=O)c1c(Br)cnn1-c1ccc(C)cc1	-88*
